Each structure is given as a SMILES string.

We go through 29 compounds from ChEMBL document CHEMBL1157539, “Thousands of chemical starting points for antimalarial lead identification” (Nature, 2010).

Common to all, as to format: functional
For experiment [1], the system named is Plasmodium falciparum. Briefly: GSK_TCMDC: Inhibition of Plasmodium falciparum 3D7 in whole red blood cells, using parasite LDH activity as an index of growth. Test compounds present at 2uM.
In experiment [2] the test system is Plasmodium falciparum. Briefly: GSK_TCMDC: Inhibition of Plasmodium falciparum Dd2 in whole red blood cells, using parasite LDH activity as an index of growth. Test compounds present at 2uM.
Experiment [3] has as its system HepG2. Kind of experiment: GSK_TCMDC: Percent inhibition of human HepG2 cell line. Test compounds present at 10uM.

Regarding `Cc1ccc(-n2nc(-c3ccccc3)c3cc(C(=O)NCCN)sc32)cc1`, the Inhibition in experiment [1] is listed as 92%; in experiment [2], 43%; in experiment [3], 28%.
The corresponding values for `CCn1c(-c2nonc2N)nc2c(-c3cccc(NC(=O)Nc4ccccc4OC)c3)ncc(OCCCN)c21.O=C(O)C(F)(F)F` are 92%, 58% and 84%.
Regarding `COc1cc(OC)cc(-c2nc3ccc(OCCN(C)C)c(C#N)c3[nH]2)c1`, the figures for the Inhibition in experiment [1], in experiment [2] and in experiment [3] were 99%, 25% and 4%, respectively.
On to `COc1ccc(CNC(=O)c2cnc3c(O)cccc3c2Nc2cccc(NC(=O)c3ccc(-c4ccccc4)cc3)c2)cc1.O=C(O)C(F)(F)F`, for which the figures for the Inhibition in experiment [1], in experiment [2] and in experiment [3] were 90%, 83% and 42%, respectively.
With `O=C(NCCCCCN1CCC(c2c[nH]c3ccccc23)CC1)Nc1ccc(I)cc1`, the results for the Inhibition in experiment [1], in experiment [2] and in experiment [3] were 100%, 0% and 51%, respectively.
For `C(=NN=c1cc[nH]c2ccccc12)c1ccncc1` the same measures were 95%, 27% and 7%.
Turning to `Cc1cccc2nc(-c3ccc(-c4cccc(CN5CCC(CO)CC5)c4)s3)[nH]c12.O=C(O)C(F)(F)F`, the Inhibition in experiment [1] stood at 99%; in experiment [2], 61%; in experiment [3], 20%.
For the compound `NC(=O)COc1c(C2CCN(CCCCNC(=O)c3ccc(-c4ccc(Cl)cc4)c(O)c3)CC2)ccc2c1CCCC2`, the Inhibition in experiment [1] was 100%; in experiment [2] it was 72%; in experiment [3], 97%.
`CCCCOP(=O)(OCCCC)C(=Cc1ccc(O)c2ccccc12)P(=O)(OCCCC)OCCCC`: the Inhibition amounted to 84% in experiment [1], 64% in experiment [2] and 1% in experiment [3].
In the case of `COc1ccc2nc3cc(Cl)ccc3c(NCCCN3CCNCC3)c2c1.Cl`, the Inhibition in experiment [1] is given as 100%; in experiment [2], 74%; in experiment [3], 18%.
For `Cl.NOCCCCOc1cc(Cl)c(Cl)cc1Cl` the same measures were 92%, 5% and 6%.
For `COc1ccc(C=NN=c2c3ccccc3[nH]c3ccccc23)c2ccccc12`, the Inhibition in experiment [1] was 82%; in experiment [2], 23%; in experiment [3] it was 9%.
The corresponding values for `Cc1ccc(O)cc1Nc1ccnc2cc(-c3csc(CN(C)CCN(C)C)n3)ccc12` are 100%, 80% and 3%.
Consider `C#CCCC(=O)Nc1cccc(-c2cccc(-c3nc4cccc(C)c4[nH]3)c2)c1`, for which the Inhibition was 97% in experiment [1], 29% in experiment [2] and 30% in experiment [3].
As to `Clc1ccc(Sc2cncnc2N2CCOCC2)cc1`, the figures for the Inhibition in experiment [1], in experiment [2] and in experiment [3] were 95%, 0% and 66%, respectively.
The corresponding values for `CC(C)NCc1cccc(-c2cccc(-c3nc4ccccc4[nH]3)c2)c1.O=C(O)C(F)(F)F` are 100%, 22% and 11%.
With `Cc1noc(C)c1-c1ccc(C(=C2CCCCCCC2)c2ccc(O)cc2)cc1`, the values for the Inhibition in experiment [1], in experiment [2] and in experiment [3] were 83%, 48% and 0%, respectively.
Consider `Fc1ccc(CNc2ncc(-c3ccsc3)c(-c3nccs3)n2)cc1`, for which the Inhibition turned out to be 94% in experiment [1], 77% in experiment [2] and 7% in experiment [3].
For `O=C(/C=C/c1ccc(Cl)c(Cl)c1)NCCCCCN1CCCN(C(=O)Nc2cccc(C(F)(F)F)c2)CC1` the same measures were 96%, 0% and 45%.
For `CC[C@H](C)CNC(=O)c1ccnc(-c2ccc(CN3CCC(N4CCCC4)CC3)cc2)c1.O=C(O)C(F)(F)F` the same measures were 99%, 84% and 13%.
For `Cc1cc(Oc2ccc(-n3ccnc3)cc2)nc(N2CCN(CCCN3CCCC3)CC2)n1.O=C(O)C(F)(F)F` the same measures were 90%, 7% and 5%.
As for `O=C(NCCN1CCCC1)c1cccc(-c2ccc(-c3nc4ccccc4[nH]3)cc2)c1`, the Inhibition in experiment [1] stood at 100%; in experiment [2], 36%; in experiment [3] it was 20%.
Turning to `COc1ccc(CCNc2nc(SCc3ccccc3Cl)nc3ccccc23)cc1OC`, the Inhibition in experiment [1] stood at 94%; in experiment [2], 2%; in experiment [3] it was 27%.
For `COc1ccc(CNCc2ccc(F)cc2)cc1-c1cccc(S(=O)(=O)NCCN2CCCC2)c1.O=C(O)C(F)(F)F`, the Inhibition in experiment [1] came out at 100%; in experiment [2] it was 54%; in experiment [3] it was 43%.
As for `Cl.O=S(=O)(c1ccc2ccccc2c1)N1CCCN(Cc2ccc(OCCCN3CCCCC3)cc2)CC1`, the Inhibition in experiment [1] is on record as 98%; in experiment [2], 11%; in experiment [3], 43%.
With `O=C(c1cc(-c2cccs2)n[nH]1)N1CCN(S(=O)(=O)c2ccc(Br)cc2)CC1`, the results for the Inhibition in experiment [1], in experiment [2] and in experiment [3] were 93%, 95% and 0%, respectively.
Regarding `CCCc1cc(NC2CCN(C)CC2)nc(Nc2ccc(C)cc2)n1`, the Inhibition in experiment [1] turned out to be 100%; in experiment [2], 20%; in experiment [3], 25%.
For the compound `Cc1cc(=O)c(-c2ccc(OCCSc3ccc(C(F)(F)F)cn3)cc2)c(C)[nH]1`, the Inhibition is listed as 97% in experiment [1], 96% in experiment [2] and 2% in experiment [3].
With `Cl.O=C(Nc1ccc2c(c1)CCN(C1CCC1)CC2)c1ccc(-n2ccnc2)cn1`, the Inhibition in experiment [1] is listed as 92%; in experiment [2], 0%; in experiment [3], 8%.
